High-throughput results as filed in PubChem.
Hits are enriched below; roughly 11% of the tested compounds scored in any of these assays.
hNpr1 antagonist – human Npr1 receptor antagonism. P16066. HEK293 hNpr1 GloSensor cGMP, ANP-stimulated luminescence. Potency, µM (titrated, usually from 46.3 µM), actives largely listed as inhibitors. hit rate 1.6% among 76,000; calls by dose curve; further: nearly all actives have a fitted effect of over 60% in size
Target sequence (P16066 whole entry, looked up): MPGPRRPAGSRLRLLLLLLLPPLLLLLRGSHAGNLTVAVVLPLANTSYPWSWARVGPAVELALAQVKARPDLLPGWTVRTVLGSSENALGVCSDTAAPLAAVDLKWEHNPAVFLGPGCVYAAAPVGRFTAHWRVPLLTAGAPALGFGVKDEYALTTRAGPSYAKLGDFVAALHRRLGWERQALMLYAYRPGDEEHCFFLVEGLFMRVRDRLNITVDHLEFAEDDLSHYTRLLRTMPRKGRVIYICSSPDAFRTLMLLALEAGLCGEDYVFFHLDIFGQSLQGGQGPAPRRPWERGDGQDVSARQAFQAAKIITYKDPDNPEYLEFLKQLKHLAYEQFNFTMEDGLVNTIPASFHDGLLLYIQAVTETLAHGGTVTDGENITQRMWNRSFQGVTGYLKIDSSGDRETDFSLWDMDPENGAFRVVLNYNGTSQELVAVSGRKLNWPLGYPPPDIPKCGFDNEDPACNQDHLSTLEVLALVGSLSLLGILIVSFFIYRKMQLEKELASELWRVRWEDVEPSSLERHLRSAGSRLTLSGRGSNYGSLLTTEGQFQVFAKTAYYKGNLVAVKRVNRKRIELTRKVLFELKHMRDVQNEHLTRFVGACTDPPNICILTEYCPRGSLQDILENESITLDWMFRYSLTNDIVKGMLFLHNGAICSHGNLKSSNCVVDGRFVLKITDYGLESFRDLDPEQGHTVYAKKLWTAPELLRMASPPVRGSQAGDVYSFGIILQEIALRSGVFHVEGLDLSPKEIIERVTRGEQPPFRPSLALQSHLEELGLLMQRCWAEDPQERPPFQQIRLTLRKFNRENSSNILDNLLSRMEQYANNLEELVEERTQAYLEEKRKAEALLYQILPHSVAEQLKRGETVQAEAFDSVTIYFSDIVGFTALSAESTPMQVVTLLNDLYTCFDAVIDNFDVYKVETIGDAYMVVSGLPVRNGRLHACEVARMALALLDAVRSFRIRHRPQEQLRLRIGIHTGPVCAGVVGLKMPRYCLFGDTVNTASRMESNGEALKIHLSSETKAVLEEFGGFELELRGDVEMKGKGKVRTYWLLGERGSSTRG
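Compound pre-incubated 30 min at room temperature on GloSensor-loaded HEK293 cells stably carrying hNpr1 and the pGS-40F cGMP biosensor. Stimulation uses hNppA at 0.1 nM final; luminescence is taken at baseline and 20 min post-agonist.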
NIH3T3 tox – cytotoxic compounds in NIH 3T3 cells | NIH 3T3 viability, CellTiter-Glo ATP luminescence, 48-72 h | Potency, µM (top dose mostly 96.7 µM), hits mostly inhibitors | hit rate 4.3% among 94,000; further: nearly all actives have a fitted effect of over 55% in size
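Cells were seeded at 400 per well, treated with pin-transferred compound, and kept 48 or 72 hr at 37 °C before CellTiter-Glo addition and luminescence imaging of cellular ATP.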
Luciferase inh – blocks purified firefly luciferase enzyme activity; Potency, µM (titrated, usually from 115 µM), most hits filed as inhibitors; hit rate 2.5% among 76,000; P08659; AID 1347043; purified P. pyralis luciferase, luminescence, biochemical; further: nearly all actives have a fitted effect of over 65% in size
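Luminescence read by CCD imaging after purified firefly luciferase (10nM final) was added to substrate buffer holding 10uM D-luciferin and 10uM ATP, pH 7.5, pre-dosed with compound.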
HEK cytotox – kills HEK 293 cells | HEK 293 viability, ATP luminescence (CellTiter-Glo), 48-72 h | Potency, µM (doses to about 115 µM), hits mostly inhibitors | hit rate 6.6% among 94,000; further: nearly all actives have a fitted effect of over 60% in size
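Luminescence from cellular ATP, measured with CellTiter-Glo, indicates HEK 293 viability. Cells plated at 250 cells/well are treated with compound for 48 or 72 hr at 37 degree Celsius before reagent addition.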
Each line names hits and unclear results; the compound was inactive in the other large screens. Unless noted, the call rests on the fitted dose curve; in most records, active means well fitted curve in the direction sought with a large enough effect; inconclusive means small, poorly fitted or top-dose-only effect, or another doubt; inactive means no such curve, though single readings can be large; an effect the other way counts as inactive or inconclusive.

CC(C)NC(=O)NCCNC(=O)c1ccc(-c2cccc(C(F)(F)F)c2)cc1	NIH3T3 tox inconclusive (no result: hNpr1 antagonist, Luciferase inh)
Fc1cccc(CN2CCO[C@@H](COc3ccccn3)[C@@H]2c2ccccc2)c1	NIH3T3 tox 35µM, HEK cytotox inconclusive (no result: hNpr1 antagonist, Luciferase inh)
NC(=O)c1cccc(CN2CCC3(CC2)Cc2ccccc2N(C(=O)c2ccc(Cl)cc2)C3)c1	NIH3T3 tox inconclusive, HEK cytotox 40µM (no result: hNpr1 antagonist, Luciferase inh)
COCC1CN(C2CCC2)CC12CCN(C(=O)C1(c3ccccc3)CC1)CC2 (centres undefined)	NIH3T3 tox inconclusive, HEK cytotox 31.6µM
O=[S+]1([O-])NCC2(CCCN(Cc3ccc(Cl)cc3)C2)Oc2ncccc21 (centres undefined)	NIH3T3 tox inconclusive, HEK cytotox 89.1µM (no result: hNpr1 antagonist, Luciferase inh)
CCN(CC)Cc1cc(-c2nc(C3CCOC3)no2)c(-c2ccccc2)o1 (centres undefined)	NIH3T3 tox inconclusive
CCNC(=O)N[C@H]1C[C@@H](Cc2cc(COc3ccccc3)on2)C1(C)C	NIH3T3 tox inconclusive, HEK cytotox 89.1µM
O=C(Nc1ccccc1)Nc1ccc([C@H]2OCC(=O)N(Cc3ccc(F)cc3)[C@@H]2CO)cc1	NIH3T3 tox inconclusive, HEK cytotox 40µM
CCn1ccc(C(=O)N2CC(Oc3ccc(-c4nc(C)no4)cc3)C2)n1	HEK cytotox inconclusive
CN(C)C(=O)Cc1c[nH]c2ncc(-c3cnn(C)c3)cc12	NIH3T3 tox inconclusive
CC1(C(=O)NCC2CCCO2)CCc2cnc(NCc3ccccc3)nc21 (centres undefined)	NIH3T3 tox 50.1µM
CC(=O)N1CCN(C(=O)c2ccc3oc(-c4cccc(C)n4)nc3c2)CC1	none (no result: hNpr1 antagonist, Luciferase inh)
COCC(=O)N1CCCC(c2nn(-c3cccc(Cl)c3)c(=O)[nH]2)C1 (centres undefined)	none
Cn1ncc2c(C(=O)N3CCN(Cc4ccccc4)CC3)cc(-c3ccc(Cl)cc3)nc21	NIH3T3 tox inconclusive, HEK cytotox 40µM (no result: hNpr1 antagonist, Luciferase inh)
CNC(=O)c1cc(C2CC2)nc2c1c(C1CCCN1C(=O)c1ccccc1OC)nn2C (centres undefined)	none (no result: hNpr1 antagonist, Luciferase inh)
COc1ccc(-c2cnc(Nc3cccnc3)c3c2CCO3)cn1	NIH3T3 tox inconclusive, Luciferase inh inconclusive, HEK cytotox 71µM
Cc1cn2nc(C(=O)NCc3ccc4c(c3)OCO4)cc2c(N2CCCC2)n1	none
CC(Oc1cccc(Cl)c1)C(=O)N1CCN(c2cc(-c3cccs3)[nH]n2)CC1 (centres undefined)	hNpr1 antagonist inconclusive, NIH3T3 tox inconclusive, HEK cytotox 35µM
O=C(O)c1ccc(CN2CC(CNC(=O)c3ccccc3)C3(C2)CN(c2ccccc2)C3)cc1 (centres undefined)	NIH3T3 tox inconclusive
CN(Cc1ccc(-c2ccccc2)cc1)C(=O)c1ccc(F)cc1	NIH3T3 tox inconclusive, HEK cytotox 71µM
CN(C)c1ccc(CN2Cc3[nH]cnc3C[C@H]2c2nc(-c3ccncc3)no2)cc1	NIH3T3 tox inconclusive
CN(C)c1ccc(CN2CCC3(C2)C(=O)N(Cc2ccccc2)c2ccccc23)cc1 (centres undefined)	NIH3T3 tox inconclusive, HEK cytotox 35µM
Cn1cccc1CN1CCC2(CC1)CC(=O)c1ccc(Cl)cc1O2	NIH3T3 tox inconclusive, Luciferase inh inconclusive, HEK cytotox 45µM
O=C(NCCc1ccccc1)C1CCCCN1Cc1ccc(-c2ccsc2)cc1 (centres undefined)	NIH3T3 tox inconclusive, HEK cytotox 28.2µM (no result: hNpr1 antagonist, Luciferase inh)
OC[C@@H]1CNC[C@H]1C1CCN(Cc2ccc(OC(F)(F)F)cc2)CC1	NIH3T3 tox inconclusive, HEK cytotox 40µM
CN(C)C(=O)c1ccc(-c2ncc3c(n2)OCCN(CC2CC2)C3=O)cc1	NIH3T3 tox inconclusive, Luciferase inh inconclusive
COCCNc1ncc(-c2ccc(SC)cc2)c2c1OCC2	NIH3T3 tox inconclusive, Luciferase inh inconclusive, HEK cytotox inconclusive
COc1ccc(C(=O)NC(C(=O)N2CCCC2)C2CCN(C(=O)c3ccc(Cl)cc3)CC2)cc1 (centres undefined)	HEK cytotox inconclusive
Cc1ccc(N2CCN(C(=O)c3cc4n(n3)CC(c3ccc(Cl)cc3)OC4)CC2)cc1 (centres undefined)	hNpr1 antagonist inconclusive, NIH3T3 tox inconclusive, HEK cytotox inconclusive
COc1ccc(C(=O)Nc2ncc(-c3cccc(N(C)C)c3)c3c2OCC3)cc1	hNpr1 antagonist inconclusive, NIH3T3 tox inconclusive, Luciferase inh inconclusive, HEK cytotox 100µM
Cc1cccc(CC(C)NC(=O)c2ccc3nc(Cc4ccccc4F)oc3c2)n1 (centres undefined)	Luciferase inh inconclusive, HEK cytotox inconclusive
O=[S+]1([O-])NCC2(CCCN(Cc3ccc(OC(F)(F)F)cc3)C2)Nc2ccccc21 (centres undefined)	NIH3T3 tox 44.7µM, HEK cytotox inconclusive
